Experimental data from PubChem BioAssay (NCI).
This is part of a sample that, as a whole, favours compounds with a hit. Of some 79,000 tested, about 15% had one in any assay. Activity calls are given as the source filed them. No stated cut-off is given here; in the data, active means growth inhibition above about 70%; inactive means the rest.

Assays:
[1] = NCI Yeast Anticancer Drug Screen. Data for the rad52 strain (AID 147);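 further: 0% = growth of vehicle-treated control cultures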; details: S. cerevisiae rad52 mutant growth inhibition, stronger effect = higher value
How it was run: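 Yeast strain carrying a DNA damage repair alteration was exposed to test compounds. Growth inhibition was measured relative to vehicle-treated controls.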

[2] = NCI Yeast Anticancer Drug Screen. Data for the wt1 strain (AID 149);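 further: 0% = growth of vehicle-treated wt1 cultures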; details: S. cerevisiae wt1 strain (SPY 50644) growth inhibition, stronger effect = higher value
How it was run: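 wt1 yeast, compound-treated; % growth inhibition vs vehicle control.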

[3] = NCI Yeast Anticancer Drug Screen. Data for the rad50EPP+ strain (AID 151);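 further: 0% = growth of vehicle-treated control cultures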; details: S. cerevisiae rad50 mutant strain, stronger effect = higher value
How it was run: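 Yeast strain carrying rad50 alteration (rad50EPP+) exposed to compounds; growth inhibition measured relative to vehicle-treated controls.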

[4] = NCI Yeast Anticancer Drug Screen. Data for the mgt1 strain (AID 153); details: S. cerevisiae mgt1 mutant growth inhibition, stronger effect = higher value
How it was run: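 Yeast mgt1 strain (DNA repair/cell-cycle alteration panel) exposed to compounds; growth inhibition measured relative to vehicle-treated controls.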

[5] = NCI Yeast Anticancer Drug Screen. Data for the rad50 strain (AID 155);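 further: 0% = growth of vehicle-only cultures of the same strain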; details: S. cerevisiae rad50 strain growth inhibition, stronger effect = higher value
How it was run: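 Genetically altered yeast (DNA repair pathway); compound treatment; growth inhibition vs vehicle ctrl.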

[6] = NCI Yeast Anticancer Drug Screen. Data for the mec2-1 strain (AID 157); details: S. cerevisiae mec2-1 strain, stronger effect = higher value
How it was run: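 mec2-1 yeast strain, carrying an alteration in DNA damage repair or cell cycle control, was exposed to compounds; growth inhibition was measured relative to vehicle-treated controls.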

[7] = NCI Yeast Anticancer Drug Screen. Data for the rad14 strain (AID 159);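 further: 0% = growth of vehicle-treated control cultures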; details: S. cerevisiae rad14 strain growth inhibition, stronger effect = higher value
How it was run: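 Test compounds were applied to a repair-deficient yeast strain. Its growth was then compared with that of cultures given vehicle alone, and inhibition was expressed relative to those controls.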

[8] = NCI Yeast Anticancer Drug Screen. Data for the sgs1 mgt1 strain (AID 161);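 further: 0% = growth of cultures given vehicle only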; details: S. cerevisiae sgs1 mgt1 strain, stronger effect = higher value
How it was run: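 Percent growth inhibition was derived by comparing compound-exposed mutant yeast with vehicle-exposed cultures. The strain carries alterations in DNA damage repair.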

[9] = NCI Yeast Anticancer Drug Screen. Data for the CLN2oe strain (AID 163);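 further: 0% = growth of vehicle-only control cultures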; details: S. cerevisiae CLN2oe strain, stronger effect = higher value
How it was run: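 Yeast cells carrying a defined cell-cycle control alteration were exposed to test compounds. Growth inhibition was scored against vehicle-treated control cultures.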

[10] = NCI Yeast Anticancer Drug Screen. Data for the cln2 rad14 strain (AID 165);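 further: 0% = growth equal to vehicle treated cultures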; details: S. cerevisiae cln2 rad14 strain, stronger effect = higher value
How it was run: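 Yeast carrying cln2 and rad14 alterations (cell cycle control and DNA damage repair) were exposed to compounds. Growth inhibition was measured against vehicle-treated controls.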

[11] = NCI Yeast Anticancer Drug Screen. Data for the bub3 strain (AID 167); details: S. cerevisiae bub3 mutant strain, stronger effect = higher value
How it was run: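 Yeast carrying a defined mutation is treated with each compound, and growth is compared with that of vehicle-exposed cells to give inhibition.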

[12] = NCI Yeast Anticancer Drug Screen. Data for the wt2 strain (AID 169);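 further: 0% = growth of vehicle-treated yeast cultures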; details: S. cerevisiae wt2 strain growth inhibition, stronger effect = higher value
How it was run: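 Yeast cells were exposed to test compounds, and growth inhibition was measured relative to vehicle-treated controls.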

[13] = NCI Yeast Anticancer Drug Screen. Data for the mlh1 strain (AID 171);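 further: 0% = growth of vehicle-treated control cultures of the same strain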; details: S. cerevisiae mlh1 strain growth inhibition, stronger effect = higher value
How it was run: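 Yeast carrying a defined genetic alteration in DNA damage repair or cell cycle control were exposed to test compounds. Growth inhibition was measured relative to vehicle-treated controls.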

[14] = NCI Yeast Anticancer Drug Screen. Data for the sgs1 strain (AID 173);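 further: 0% = growth of vehicle-only control cultures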; details: S. cerevisiae sgs1 mutant, stronger effect = higher value
How it was run: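 Yeast mutant strains carrying defined defects in DNA damage repair or cell cycle control were exposed to test compounds. Growth inhibition was scored against vehicle-treated controls.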

[15] = NCI Yeast Anticancer Drug Screen. Data for the mlh1 rad18 strain (AID 175); details: S. cerevisiae mlh1 rad18 strain growth inhibition, stronger effect = higher value
How it was run: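 Growth inhibition of the yeast strain was measured after compound exposure and expressed relative to vehicle-treated controls. The strain carries defined defects in DNA damage repair.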

[16] = NCI Yeast Anticancer Drug Screen. Data for the rad18 strain (AID 177); details: S. cerevisiae rad18 mutant growth inhibition, stronger effect = higher value
How it was run: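 Yeast carrying a defined DNA damage repair alteration were exposed to compounds. Growth inhibition was expressed relative to vehicle-treated controls.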

[17] = at 5.0 µM (retest, dose inferred, filed as 0.5)
[18] = at 50.0 µM (retest, dose inferred, filed as 5.0)

Measured: growth inhibition

CC1CCC2(C(=O)O)CCC3(C)C(=CCC4C5(C)CC(O)C(O)C(C)(CO)C5C(O)CC43C)C2C1C (stereo not given)
active: [1]; at 100.0 µM 81% | [2]; at 100.0 µM 80% | [5]; [18] 88% | [5]; at 50.0 µM 76.9% | [6]; [18] 90% | [6]; at 50.0 µM 82.3% | [6]; at 100.0 µM 75% | [7]; at 100.0 µM 85% | [8]; [18] 70% | [8]; at 50.0 µM 78.7% | [9]; at 100.0 µM 78% | [10]; [18] 77% | [11]; [18] 93% | [11]; at 50.0 µM 88.9% | [11]; at 100.0 µM 95% | [12]; at 100.0 µM 96% | [13]; at 100.0 µM 95% | [14]; at 100.0 µM 95% | [15]; [18] 78% | [16]; at 100.0 µM 87%
inactive: [1]; at 1.2 µM -23% | [1]; at 3.7 µM -25% | [1]; at 11.0 µM -28% | [1]; at 33.0 µM -15% | [2]; at 1.2 µM -17% | [2]; at 3.7 µM -20% | [2]; at 11.0 µM -17% | [2]; at 33.0 µM -3% | [3]; at 1.2 µM 0% | [3]; at 3.7 µM -7% | [3]; at 11.0 µM -2% | [3]; at 33.0 µM 3% | [3]; at 100.0 µM 33% | [4]; at 1.2 µM -34% | [4]; at 3.7 µM -34% | [4]; at 11.0 µM -32% | [4]; at 33.0 µM -36% | [4]; at 100.0 µM 47% | [5]; at 1.2 µM 13% | [5]; at 3.7 µM -20% | [5]; [17] 54% | [5]; at 11.0 µM -20% | [5]; at 33.0 µM -28% | [5]; at 100.0 µM 63% | [6]; at 1.2 µM -15% | [6]; at 3.7 µM -6% | [6]; [17] -1% | [6]; at 11.0 µM -17% | [6]; at 33.0 µM -15% | [7]; at 1.2 µM -13% | [7]; at 3.7 µM -13% | [7]; at 11.0 µM -4% | [7]; at 33.0 µM 6% | [8]; [17] 16% | [9]; at 1.2 µM -6% | [9]; at 3.7 µM -4% | [9]; at 11.0 µM 3% | [9]; at 33.0 µM 7% | [10]; [17] 20% | [10]; at 50.0 µM 39.1% | [11]; at 1.2 µM -5% | [11]; at 3.7 µM -2% | [11]; [17] 16% | [11]; at 11.0 µM -1% | [11]; at 33.0 µM 13% | [12]; at 1.2 µM -2% | [12]; at 3.7 µM -2% | [12]; at 11.0 µM -1% | [12]; at 33.0 µM 21% | [13]; at 1.2 µM -29% | [13]; at 3.7 µM -8% | [13]; at 11.0 µM -20% | [13]; at 33.0 µM -2% | [14]; at 1.2 µM -4% | [14]; at 3.7 µM 9% | [14]; at 11.0 µM -10% | [14]; at 33.0 µM -17% | [15]; [17] 41% | [15]; at 50.0 µM 58.7% | [16]; at 1.2 µM -43% | [16]; at 3.7 µM -47% | [16]; at 11.0 µM -42% | [16]; at 33.0 µM -61%

COC(=O)/C=C1/OC(c2ccc(Br)cc2)=C(Br)C1=O
active: [3]; at 100.0 µM 97% | [4]; at 100.0 µM 87% | [6]; [18] 85% | [6]; at 100.0 µM 71% | [7]; at 100.0 µM 78% | [8]; at 50.0 µM 86.2% | [11]; at 33.0 µM 70% | [11]; at 50.0 µM 72.8% | [11]; at 100.0 µM 95% | [12]; at 33.0 µM 76% | [12]; at 100.0 µM 95% | [16]; at 100.0 µM 92%
inactive: [1]; at 1.2 µM -25% | [1]; at 3.7 µM -22% | [1]; at 11.0 µM -18% | [1]; at 33.0 µM -7% | [1]; at 100.0 µM 38% | [2]; at 1.2 µM -16% | [2]; at 3.7 µM -13% | [2]; at 11.0 µM -29% | [2]; at 33.0 µM -11% | [2]; at 100.0 µM 16% | [3]; at 1.2 µM -6% | [3]; at 3.7 µM -7% | [3]; at 11.0 µM 0% | [3]; at 33.0 µM 59% | [4]; at 1.2 µM 3% | [4]; at 3.7 µM 3% | [4]; at 11.0 µM -7% | [4]; at 33.0 µM 7% | [5]; at 1.2 µM -35% | [5]; at 3.7 µM -28% | [5]; [17] 3% | [5]; at 11.0 µM -5% | [5]; at 33.0 µM -11% | [5]; [18] 36% | [5]; at 50.0 µM 17.6% | [5]; at 100.0 µM 65% | [6]; at 1.2 µM 9% | [6]; at 3.7 µM -1% | [6]; [17] 18% | [6]; at 11.0 µM -5% | [6]; at 33.0 µM 8% | [6]; at 50.0 µM 18.8% | [7]; at 1.2 µM -4% | [7]; at 3.7 µM -16% | [7]; at 11.0 µM -15% | [7]; at 33.0 µM -21% | [8]; [17] 12% | [8]; [18] 16% | [9]; at 1.2 µM 8% | [9]; at 3.7 µM 10% | [9]; at 11.0 µM 10% | [9]; at 33.0 µM 26% | [9]; at 100.0 µM 59% | [10]; [17] 2% | [10]; [18] 14% | [10]; at 50.0 µM 33.8% | [11]; at 1.2 µM 20% | [11]; at 3.7 µM 6% | [11]; [17] 32% | [11]; at 11.0 µM -12% | [11]; [18] 40% | [12]; at 1.2 µM -25% | [12]; at 3.7 µM -22% | [12]; at 11.0 µM -20% | [13]; at 1.2 µM -18% | [13]; at 3.7 µM -4% | [13]; at 11.0 µM -14% | [13]; at 33.0 µM -12% | [13]; at 100.0 µM 27% | [15]; [17] 11% | [15]; [18] 49% | [16]; at 1.2 µM -30% | [16]; at 3.7 µM -14% | [16]; at 11.0 µM -12% | [16]; at 33.0 µM 41%
